KB-3-1 cytotox: kills parental KB-3-1 adenocarcinoma cells; KB-3-1 viability, CellTiter-Glo ATP luminescence, 72 h; Potency, µM (highest dose often 46.1 µM), actives largely listed as cytotoxic; 1.4% of 400,000 active; AID 1347075; note: % is set by controls: 0 for no effect and ±100 for the full control effect; nearly all actives have a fitted effect of over 60% in size
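Here the drug-naive KB-3-1 line serves as comparator for MDR sub-line selectivity; cells received compound titrations, 72 h at 37 °C, then CellTiter-Glo readout.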
MCF10A rereplic: induces DNA re-replication in MCF 10a normal breast cells | MCF 10A DNA re-replication, Hoechst nuclear intensity, 48 h | Potency, µM (titrated, usually from 46.1 µM), for inactives: at the top dose activity, positive = re-replication, usual class: activators | 2.9% of 350,000 active | AID 624296; note: % of control where 0% means no effect; nearly all actives have a fitted effect of over 50% in size
PINK1 modulator: changes PINK1 expression | PINK1 immunofluorescence, high-content cytometry, 24 h | Potency, µM (series often up to 76.6 µM), for inactives: at the highest dose activation (PINK1 increase), hits mostly activators | 0.2% of 410,000 active | AID 624263; active = well fitted activation curve with a large enough effect; inconclusive = small, poorly fitted or top-dose-only effect; cell line not stated here; note: % of control where 0% means no effect; nearly all actives have a fitted effect of over 65% in size
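Decision-based qHTS: stable cells, 24 h exposure to five compound concentrations, CCCP as control. Fixed cells stained for PINK1 plus nuclear, mitochondrial and cell markers, cytometer read.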
ALOX12 inh: inhibitors of human 12S-lipoxygenase ALOX12 | P18054 | purified 12hLO, xylenol orange hydroperoxide absorbance | Potency, µM (series often up to 108 µM), for inactives: top-dose activity change, negative = inhibition, actives largely listed as inhibitors | 1.1% of 580,000 active | AID 1671190; note: % is set by controls: 0 for no effect and ±100 for the full control effect
Target sequence (P18054 whole entry, looked up): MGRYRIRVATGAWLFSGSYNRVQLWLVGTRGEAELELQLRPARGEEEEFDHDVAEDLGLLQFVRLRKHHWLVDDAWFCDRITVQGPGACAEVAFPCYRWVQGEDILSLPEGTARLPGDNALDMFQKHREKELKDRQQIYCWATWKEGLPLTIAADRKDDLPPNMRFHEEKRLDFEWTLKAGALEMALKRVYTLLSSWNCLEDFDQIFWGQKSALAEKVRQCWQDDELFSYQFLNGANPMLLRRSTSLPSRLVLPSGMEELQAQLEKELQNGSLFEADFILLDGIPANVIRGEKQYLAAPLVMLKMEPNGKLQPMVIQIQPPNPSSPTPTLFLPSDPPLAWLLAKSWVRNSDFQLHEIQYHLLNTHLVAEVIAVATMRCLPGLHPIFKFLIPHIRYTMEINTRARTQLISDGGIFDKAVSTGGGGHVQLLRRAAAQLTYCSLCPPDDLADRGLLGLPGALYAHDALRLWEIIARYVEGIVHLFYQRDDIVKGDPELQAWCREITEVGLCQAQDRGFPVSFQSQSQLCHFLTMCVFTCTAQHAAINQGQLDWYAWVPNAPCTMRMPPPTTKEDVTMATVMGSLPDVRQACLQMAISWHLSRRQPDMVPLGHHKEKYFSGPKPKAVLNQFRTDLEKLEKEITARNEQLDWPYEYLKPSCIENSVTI
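Purified human 12hLO at 150 nM in 25 mM Hepes, 0.01% Triton X-100, pH 7.0, preincubated 15 min at room temperature with compound. Reaction started with 40 uM arachidonic acid, 30 min at room temperature. Hydroperoxide measured by Fe-xylenol orange, 573/405 nm absorbance ratio.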
SW480 rereplic: induces DNA re-replication in SW480 colon adenocarcinoma cells; SW480 DNA re-replication, Hoechst DNA content imaging, 48 h; Potency, µM (top dose mostly 46.1 µM), for inactives: top-dose re-replication activation, hits mostly activators; 1.8% of 340,000 active; note: % of control where 0% means no effect; nearly all actives have a fitted effect of over 55% in size
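Image-based read-out: total Hoechst fluorescence of nuclei (405 nm excitation, 500-530 nm emission), with hits raising the fraction of high-intensity nuclei. SW480 colon cells incubated 48 hr with compounds at 37 C.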
KB-V1 MDR tox: kills drug-selected multidrug resistant KB-V1 cells; KB-V1 MDR cells viability, CellTiter-Glo, 72 h; Potency, µM (doses to about 46.1 µM), actives largely listed as cytotoxic; 3.4% of 400,000 active; AID 1347076; note: % is set by controls: 0 for no effect and ±100 for the full control effect; nearly all actives have a fitted effect of over 60% in size
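Following 72 h at 37 degrees C with compound, KB-V1 cell viability was read by CellTiter-Glo luminescence, medium being phenol-red-free DMEM plus 10% FBS; concentration-response parameters came from normalized, curve-fitted qHTS data.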
* = called active by the depositor; i = inactive; ? = inconclusive; . = no result shown; [ ] = remark or other dose. Shown are actives, neighbours in structure and some others; about 5.8% of the full set was active somewhere. Unless noted, calls come from the whole dose curve; as a rule, active = well fitted curve in the direction sought with a large enough effect; inconclusive = small, poorly fitted or top-dose-only effect, or another doubt; inactive = no such curve, though single readings can be large; an effect the other way counts as inactive or inconclusive. Potency is the fitted concentration of half-maximal effect.

SMILES | KB-3-1 cytotox | MCF10A rereplic | PINK1 modulator | ALOX12 inh | SW480 rereplic | KB-V1 MDR tox
Cc1ccc(NC2=C(Cl)C(=O)OC2OC(=O)c2ccco2)cc1 (stereo unspecified) | i | ? | 0%[38.3 µM] | ? | 21µM* | i
CCOC(=O)C1=C(O)c2ccccc2C(=O)/C1=C\c1ccc(C)cc1 | ? | 21µM* | 10% | 10µM* | ? | ?
CCOC(=O)N1CCN(S(=O)(=O)c2ccc(C(=O)NNc3nc4c(C)cccc4s3)cc2)CC1 | ? | ? | 10% | ? | ? | i
COc1ccc(CN2CC[C@H](c3nc4ccc(OC)cc4[nH]3)C2)cc1 | . | . | . | 8%[176 µM] | . | .
S=C(NCc1ccccc1)N/N=C/c1cccc(Cl)c1 | . | . | . | 52% | . | .
COCCNc1nc2c(c(=O)n(C)c(=O)n2C)n1CCCc1ccccc1 | i | . | -1% | -45% | . | 16µM*
NCC(=O)Nc1ccccn1 | . | . | . | 28% | . | .
Cc1cc(N2CCOCC2)nc2ccc(NC(=O)CCC(=O)N3CCN(c4ccccc4)CC3)cc12 | i | 1% | 3% | -1% | -6% | i
CN1CCN(CC(O)COC(c2ccc(Cl)cc2)c2ccc(Cl)cc2)CC1 (stereo unspecified) | i | 21µM* | 1% | ? | 19% | i
Cc1cc(OC(=O)c2c(C)cc(OC(=O)c3c(C)cc(O)cc3O)cc2O)cc(O)c1C(=O)O | ? | 3% | 6% | 35µM* | 3% | i
Cc1ccc(C(=O)NC(=S)Nc2ccc(N3CCOCC3)cc2)cc1C | i | 14% | 1% | 18µM* | -30% | ?
Cc1ccc(CNC(=O)c2cccc(C3CCCN(C(=O)Nc4ccccc4)C3)c2)o1 (stereo unspecified) | . | . | . | 4% | . | .
COC(=O)C1=C(C)N(C)C(=O)N(C)C1c1ccccc1F (stereo unspecified) | . | . | . | -11% | . | .
COc1ccc(/C=C/C(=O)c2ccccc2)cc1Cn1nnc2ccccc21 | i | 12µM* | -3% | 0% | ? | 21µM*
COc1ccc2[nH]c(=O)c(CN(CC3CCCO3)C(=O)Nc3ccc(F)cc3)cc2c1 (stereo unspecified) | 13µM* | ? | 1% | 474% | 1% | 2.6µM*
C=CCCC(CN1CCCC1)Oc1ccc(C(=O)N2CCCC2)cn1 (stereo unspecified) | . | . | . | 17% | . | .
Cc1ccc(-n2c(=O)[nH]c3ncccc3c2=O)cc1 | i | 3% | 3% | -14% | -4% | i
CCOC(=O)Cc1csc(NC(=O)c2cc(C)c(C)s2)n1 | ? | 0% | 3% | ? | -1% | 18µM*
CCOC(=O)C1=C(CSc2nc3ccccc3s2)NC(=O)NC1c1ccc(OC)cc1 (stereo unspecified) | ? | 5% | . | -7% | -2% | 16µM*
O=C(NC(=S)Nc1ccccn1)c1cc(-c2ccccc2)nc2ccccc12 | i | 8% | -2% | -10% | ? | 16µM*
Cc1ccc2c(C)c(C(=O)N(Cc3ccc(Cl)cc3)C3CCS(=O)(=O)C3)oc2c1 (stereo unspecified) | i | . | -2% | 7% | . | i
N#CCCN(CCC#N)S(=O)(=O)c1ccc(C(=O)Nc2nc(-c3ccccc3)c(C(=O)c3ccccc3)s2)cc1 | i | ? | 4% | 0% | -14% | i
O=C(Oc1ccc(Cl)c2cccnc12)c1cccc([N+](=O)[O-])c1 | i | 3.7µM* | 2% | -14% | . | i
O=C(CN1CCC(c2nc3ccccc3s2)CC1)N1CCCCC1 | i | 12% | 2% | 2% | 1% | i
CC(NC(=O)CCc1cccs1)C1CCCO1 (stereo unspecified) | . | . | . | -21% | . | .
SMILES | KB-3-1 cytotox | MCF10A rereplic | PINK1 modulator | ALOX12 inh | SW480 rereplic | KB-V1 MDR tox
Cc1cc(C(=O)Cn2nnc3ccccc3c2=O)c(C)n1-c1ccccc1F | 5.2µM* | ? | 0% | 0% | 13% | ?
Cc1c(C#N)c(NC(=O)CCl)n(Cc2cccs2)c1C | ? | ? | -1% | -21% | 5.8µM* | ?
CC(C)c1ccc(NC(=O)c2cnc(N3CCOCC3)c3ccccc23)cc1 | . | . | . | -1% | . | .
Cc1c(CC(=O)NCCc2ccc(Cl)cc2)c(=O)oc2c(C)c(O)ccc12 | . | . | . | -7% | . | .
Cc1cc(C)c(NC(=O)c2nn(C(C)C)c(=O)c3ccccc23)c(Cl)c1 | . | . | . | 9% | . | .
CN(C)c1ccc(/C=N/NC(=O)c2ccc3c(c2)OCCO3)cc1 | i | -18% | 4% | -7% | -22% | i
Cc1ccc(-c2nc(P(=O)(c3ccccc3)c3ccccc3)c(N3CCOCC3)o2)cc1 | i | ? | -1% | -17% | 27% | i
CCc1ccc(-c2cc(C)no2)cc1S(=O)(=O)N1CCN(c2ccc(F)cc2)CC1 | ? | 23% | 4% | 1% | ? | 12µM*
COc1ccccc1CNC(=O)Cc1c(C)c2ccc(O)cc2oc1=O | . | . | . | 3% | . | .
Oc1ccc(/C=N/n2cc(-c3ccccc3)[nH]c2=S)cc1 | i | -5% | 0% | 16µM* | -9% | ?
CCSc1ccccc1C(=O)NC12CC3CC(CC(C3)C1)C2 | . | . | . | 10% | . | .
O=C(NN=C1CCCC1)c1[nH]c2ccc(Cl)cc2c1-c1ccccc1 | i | 2.9µM* | -3% | -18% | ? | ?
O=C(NCc1ccccn1)C1c2ccccc2C(=O)N(Cc2ccccc2)C12CCCC2 (stereo unspecified) | . | . | . | 8% | . | .
COc1ccc2c(C)c(CC(=O)Nc3cccc(Cl)c3)c(=O)oc2c1C | . | . | . | -14% | . | .
O=C(COc1ncnc2sc3c(c12)CCC3)N1CCCc2ccccc21 | . | . | . | -16% | . | .
CC(=O)Nc1cc(F)c(F)cc1NC(=O)CCc1c[nH]c2ccccc12 | . | . | . | -15% | . | .
OC(Cc1cccnc1)(c1ccccc1)c1ccccc1 | ? | 0% | -3% | -8% | 1% | 18µM*
COc1cc(/C=N/n2cc(-c3ccccc3)[nH]c2=S)cc(OC)c1O | i | 4% | 2% | 13µM* | -5% | i
O=S(=O)(c1ccc2ccccc2c1)N1CCN(C2CCN(Cc3ccccc3)CC2)CC1 | i | 1% | -44%[38.3 µM] | ? | -4% | 7.3µM*
COc1ccc(NS(=O)(=O)c2cc(C(=O)N3CCN(C/C=C/c4ccccc4)CC3)ccc2C)cc1 | 18µM* | 11% | -2% | -13% | -1% | 5.8µM*
C=CCNC(=O)NC(=O)CN(C)C(C)c1ccccc1OC (stereo unspecified) | . | . | . | 26% | . | .
COc1ccc(Cl)cc1NC(=O)N1CCN(c2ccccc2OC)CC1 | i | -2% | 1% | 75% | 17% | i
O=C(NCc1cccc(C(F)(F)F)c1)c1cccc2c1C(=O)c1ccc(N3CCC(Cc4ccccc4)CC3)cc1S2(=O)=O | i | 5.8µM* | 1% | . | 13% | i

Bioassay records: PubChem, National Center for Advancing Translational Sciences (NCATS)
